The source of these data is PubChem BioAssay AID624138 (Broad Institute, 2012).

About 35 (0.2%) of roughly 17,000 compounds were called active.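 Rule for the calls: active = compounds whose four printed spots each show fluorescence over background unusually high for their array block, chance value under 7%; inactive = the rest.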 This excerpt belongs to a sample that is enriched for actives.

Sequence of Signal transducer and activator of transcription 3 (Homo sapiens) (P40763 whole entry, looked up): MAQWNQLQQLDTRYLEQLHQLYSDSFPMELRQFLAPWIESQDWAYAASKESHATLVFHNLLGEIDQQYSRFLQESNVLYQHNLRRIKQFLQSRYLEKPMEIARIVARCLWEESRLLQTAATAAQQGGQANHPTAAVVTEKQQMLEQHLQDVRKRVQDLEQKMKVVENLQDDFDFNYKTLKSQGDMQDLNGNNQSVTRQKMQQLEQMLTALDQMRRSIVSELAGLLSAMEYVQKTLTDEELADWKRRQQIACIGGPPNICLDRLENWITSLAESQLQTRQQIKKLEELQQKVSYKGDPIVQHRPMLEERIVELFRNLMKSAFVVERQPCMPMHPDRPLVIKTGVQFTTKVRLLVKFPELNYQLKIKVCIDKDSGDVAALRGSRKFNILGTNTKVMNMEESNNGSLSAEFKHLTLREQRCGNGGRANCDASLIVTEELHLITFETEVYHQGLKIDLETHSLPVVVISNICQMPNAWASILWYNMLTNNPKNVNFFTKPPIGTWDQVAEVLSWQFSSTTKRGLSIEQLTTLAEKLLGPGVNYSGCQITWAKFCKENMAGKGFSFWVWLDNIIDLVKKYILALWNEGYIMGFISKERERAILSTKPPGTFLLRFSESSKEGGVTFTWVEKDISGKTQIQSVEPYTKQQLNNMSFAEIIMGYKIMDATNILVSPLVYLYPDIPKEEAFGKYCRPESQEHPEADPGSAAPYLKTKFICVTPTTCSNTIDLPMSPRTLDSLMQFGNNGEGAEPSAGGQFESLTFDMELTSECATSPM

This test addresses Signal transducer and activator of transcription 3 (Homo sapiens) (UniProt P40763). Put plainly: small molecules binding His-tagged STAT3 – biochemical, small molecule microarray, single point, set 2, primary screen (AID 624138). As to conditions: anti-His fluorescence.
Consider `CC(=O)c1c(C)n(CC(=O)O)c2ccccc12`, for which the molecule was classed as inactive.

As to `COc1ccc(S(=O)(=O)Nc2ccc3c(c2)C(=O)N([C@H](C)CO)C[C@H](C)[C@@H](CN(C)S(C)(=O)=O)OCCCC[C@@H](C)O3)cc1`, the outcome was inactive. As for `O=C1C[C@@](C(=O)NCC(F)(F)F)(c2ccc([N+](=O)[O-])cc2)[C@@H](c2ccc(CO)cc2I)N1C1CCCCC1`, the call was inactive. As to `CCOC(=O)c1sc(NC(=S)Nc2ccc3c(c2)OCCO3)c(C(=O)OCC)c1C`, the call was inactive.

For the molecule `C[C@@H]1CCCCO[C@H](CN(C)C(=O)Nc2cccc3ccccc23)[C@@H](C)CN([C@H](C)CO)C(=O)c2cc(NS(=O)(=O)c3cccs3)ccc2O1`, the molecule was classed as inactive.

Turning to `O=C(C1=C[C@H](C2CC2)C[C@H](OCc2ccc(CO)cc2)O1)N1CCN(Cc2ccccc2)CC1`, the call was inactive. In the case of `O=C(NCc1ccccc1)C1=C[C@@H](C2CCCCC2)C[C@@H](OCc2ccc(CO)cc2)O1`, the outcome was active. The result for `C[C@@H]1CN([C@H](C)CO)C(=O)c2cc(NC(=O)Nc3ccccc3)ccc2O[C@@H](C)CCCCO[C@@H]1CN(C)Cc1ccncc1` reads “inactive”.

Regarding `COc1ccc(CCN2C(=O)[C@@]3(Cc4ccccc42)c2ccccc2C(=O)N(Cc2ccccc2C(F)(F)F)[C@H]3c2ccc(CO)cc2)cc1`, the molecule was classed as inactive. To `C[C@H]1CCCCO[C@@H](CN(C)C(=O)c2ccccc2)[C@@H](C)CN([C@@H](C)CO)C(=O)c2cc(NS(=O)(=O)c3cccs3)ccc2O1` belongs “inactive”. On to `C[C@H](CO)N1C[C@H](C)[C@@H](CN(C)S(=O)(=O)c2ccc(Cl)cc2)Oc2ccc(NS(=O)(=O)c3cccs3)cc2CC1=O`, for which the result was inactive. Turning to `Cc1ccc(-c2cc(C(F)(F)F)n3nc(C(=O)NCCN4CCOCC4)c(Cl)c3n2)cc1`, the result was inactive. To `COc1ccc(S(=O)(=O)N(C)C[C@@H]2Oc3c(NS(=O)(=O)c4ccccc4)cccc3C(=O)N([C@@H](C)CO)C[C@@H]2C)cc1` belongs “inactive”; to `COC(=O)c1c(NC(=O)c2cc(-c3ccccn3)nc3c(C)cc(C)cc23)sc(C)c1C`, “inactive”; to `C[C@@H]1CN([C@H](C)CO)C(=O)Cc2cc(NC(=O)CCN3CCOCC3)ccc2O[C@H]1CN(C)Cc1ccncc1`, “inactive”. To `C[C@@H]1CN([C@H](C)CO)C(=O)c2cc(NC(=O)Nc3ccccc3)ccc2O[C@@H]1CN(C)Cc1ccc(Cl)c(Cl)c1` belongs “inactive”. To `C[C@H]1CCCCO[C@H](CN(C)Cc2ccccc2)[C@@H](C)CN([C@@H](C)CO)C(=O)c2cc(NS(C)(=O)=O)ccc2O1` belongs “inactive”.

In the case of `C[C@@H]1CN([C@H](C)CO)C(=O)CCCn2cc(nn2)CO[C@H]1CN(C)S(=O)(=O)c1ccc(Oc2ccccc2)nc1`, the molecule was classed as inactive.

As for `Cc1noc(C)c1NC(=O)Nc1ccc2c(c1)C(=O)N([C@@H](C)CO)C[C@H](C)[C@@H](CN(C)C(=O)C1CCCCC1)OCCCC[C@@H](C)O2`, the molecule was called inactive.

On to `OC(CCCN1CCN(c2ncc(F)cn2)CC1)c1ccc(F)cc1` (centres undefined), for which the call was inactive. To `C[C@H]1CN([C@@H](C)CO)C(=O)c2cc(N(C)C)ccc2O[C@@H]1CN(C)Cc1ccccc1` belongs “inactive”; to `O=C(c1cc2ccccc2oc1=O)N(Cc1ccc(F)cc1)Cc1ccco1`, “inactive”; to `COc1ccc(S(=O)(=O)N2CCN(c3ccccn3)CC2)cc1N(C)S(=O)(=O)c1ccccc1`, “inactive”. As to `O=C(NC1CC1)C1=C[C@H](c2coc3ccccc3c2=O)C[C@H](OCCCCO)O1`, the call was inactive. As to `COC(=O)CCCCCCC(=O)Nc1ccc(C2OC(CSc3nc(-c4ccccc4)c(-c4ccccc4)o3)CC(c3ccc([N+](=O)[O-])cc3)O2)cc1` (centres undefined), the result was inactive. To `COc1ccc(-c2cnc3c(-c4ccsc4)cnn3c2)cc1` belongs “inactive”; to `Cc1cccc(-n2c(SCC(N)=O)nnc2-c2ccncc2)c1C`, “inactive”.

Take `COC(=O)C1=C[C@H](O[C@@H]2O[C@H](CO)[C@@H](O)[C@H](O)[C@H]2O)C[C@H]2[C@]3(C)C[C@@H](c4ccoc4)OC(=O)[C@H]3CC[C@@]12C`: the molecule was called inactive. With `CC(Oc1ccccc1)C(=O)N[C@@H]1C(=O)N2[C@@H]1SC(C)(C)[C@@H]2C(=O)O` (some centres undefined), the result was inactive. The result for `C[C@@H]1CCCCO[C@H](CN(C)C(=O)Nc2ccc3c(c2)OCO3)[C@@H](C)CN([C@@H](C)CO)C(=O)c2cc(NC(=O)CCC(F)(F)F)ccc2O1` reads “inactive”; that for `CNC[C@@H]1Oc2ccc(NC(=O)Nc3ccc4c(c3)OCO4)cc2C(=O)N([C@H](C)CO)C[C@@H]1C`, “inactive”.

As for `C[C@@H]1CN([C@@H](C)CO)C(=O)CCCn2nncc2CO[C@@H]1CN(C)Cc1ccccc1`, the result was inactive. The result for `O=C(CCc1nc(-c2ccccc2Cl)no1)Nc1ccc(Cl)c(Cl)c1` reads “inactive”; that for `COc1cccc(-c2cc(C(F)(F)F)n3nc(C(=O)NCc4ccccn4)cc3n2)c1`, “inactive”.

Turning to `Oc1cc(O)c2c(c1)OC(c1ccc(O)c(O)c1)C(O)C2` (centres undefined), the result was inactive. Take `Cc1noc(C)c1NC(=O)Nc1ccc2c(c1)CC(=O)N([C@H](C)CO)C[C@@H](C)[C@H](CN(C)S(=O)(=O)c1cccs1)O2`: the molecule was classed as inactive. To `C[C@@H]1CCCCO[C@@H](CN(C)C(=O)c2ccccc2)[C@H](C)CN([C@@H](C)CO)C(=O)c2cc(NS(=O)(=O)c3cn(C)cn3)ccc2O1` belongs “inactive”; to `Cc1ccc(S(=O)(=O)N(C)C[C@H]2Oc3ccc(NC(=O)CCC(F)(F)F)cc3C(=O)N([C@@H](C)CO)C[C@H]2C)cc1`, “inactive”; to `CO[C@H]1C(=O)c2c(O)c(CC=C(C)C)c(O)c(CC=C(C)C)c2O[C@@H]1c1ccc(O)cc1`, “inactive”. To `COc1ccc(CN(C)C[C@H]2Oc3c(NC(=O)c4ccncc4)cccc3C(=O)N([C@H](C)CO)C[C@@H]2C)cc1` belongs “inactive”; to `C[C@@H]1CCCCO[C@H](CN(C)C(=O)Nc2ccccc2)[C@H](C)CN([C@H](C)CO)C(=O)c2cc(N(C)C)ccc2O1`, “inactive”. As for `C[C@H](CO)N1C[C@H](C)[C@H](CN(C)Cc2ccc(C(=O)O)cc2)Oc2c(NC(=O)C3CCOCC3)cccc2C1=O`, the molecule was called inactive. The result for `C[C@@H]1CN([C@H](C)CO)C(=O)c2cc(NC(=O)Nc3ccccc3)ccc2O[C@@H](C)CCCCO[C@@H]1CN(C)S(=O)(=O)c1ccc(F)cc1` reads “inactive”; that for `CC(C)C(NS(=O)(=O)c1ccc(-c2ccc(Br)cc2)cc1)C(=O)O` (centres undefined), “inactive”; that for `C[C@H]1CN([C@@H](C)CO)C(=O)Cc2cc(NC(=O)Nc3ccc4c(c3)OCO4)ccc2O[C@H]1CN(C)CC1CC1`, “inactive”. The result for `C[C@H](CO)N1C[C@H](C)[C@@H](CN(C)Cc2ccncc2)Oc2ccc(NC(=O)Nc3ccccc3)cc2C1=O` reads “inactive”; that for `C[C@@H]1CCCCO[C@@H](CN(C)Cc2ccncc2)[C@@H](C)CN([C@@H](C)CO)C(=O)c2cc(NC(=O)Nc3ccc(F)cc3)ccc2O1`, “inactive”; that for `CC(=O)OC[C@H]1O[C@@H](Oc2c(-c3ccc(O)c(O)c3)oc3cc(O)cc(O)c3c2=O)[C@H](O)[C@@H](O)[C@@H]1O`, “inactive”. To `CCn1c(SCC(=O)O)nnc1-c1ccc(OC)cc1` belongs “inactive”; to `COc1ccc(NC(=O)Nc2nn(Cc3ccc(Cl)cc3Cl)cc2Br)cc1OC`, “inactive”; to `C[C@@H]1CCCCO[C@@H](CN(C)C(=O)Cc2ccccc2)[C@H](C)CN([C@@H](C)CO)C(=O)c2cc(NC(=O)Nc3ccc(F)cc3)ccc2O1`, “inactive”. As to `CNC[C@@H]1Oc2c(NC(=O)Nc3ccccc3)cccc2C(=O)N([C@@H](C)CO)C[C@@H]1C`, the outcome was inactive.

For `C[C@@H]1CCCCO[C@@H](CN(C)C(=O)NC2CCCCC2)[C@H](C)CN([C@H](C)CO)C(=O)c2cc(NS(=O)(=O)c3ccc(Cl)cc3)ccc2O1`, the outcome was inactive. To `Oc1ccc(-c2c(-c3ccccc3)nn3c(C(F)(F)F)cc(C(F)(F)F)nc23)cc1` belongs “inactive”; to `C=C1C(=C/C=C2\CCC[C@]3(C)[C@@H]([C@H](C)CCCC(C)(C)O)CC[C@@H]23)C[C@@H](O)C[C@@H]1O`, “inactive”. Consider `C[C@@H]1CN([C@H](C)CO)C(=O)c2cccc(NC(=O)Nc3cccc4ccccc34)c2O[C@@H]1CN(C)C(=O)Nc1cccc2ccccc12`, for which the molecule was called inactive. The result for `Cc1ccc(-n2c(SCC(=O)Nc3ccc(F)c(F)c3)nnc2-c2ccccn2)cc1` reads “inactive”; that for `COc1ccc(S(=O)(=O)Nc2ccc3c(c2)C(=O)N([C@H](C)CO)C[C@@H](C)[C@@H](CN(C)Cc2ccccc2)O3)cc1`, “inactive”. To `COC(=O)c1c(NC(=O)c2cc(-c3ccccn3)nc3ccc(Br)cc23)sc(C(=O)N(C)C)c1C` belongs “inactive”.

`O=C(CS(=O)(=O)c1ccccc1)Nc1ccc2c(c1)OCCO2`: the molecule was classed as inactive. Take `O=C(Nc1cccc(OCC(=O)N2CCOCC2)c1)C1CCCCC1`: the call was inactive. The result for `COc1ccc(NC(=O)Nc2ccc3c(c2)C(=O)N([C@@H](C)CO)C[C@@H](C)[C@H](CN(C)S(=O)(=O)c2cccs2)O3)cc1` reads “inactive”; that for `C[C@@H]1CN([C@@H](C)CO)C(=O)c2cc(NC(=O)Nc3cccc4ccccc34)ccc2O[C@@H]1CN(C)C(=O)NC1CCCCC1`, “inactive”. To `CC1(C)CC[C@@]2(C(=O)O)C(C1)C1=CCC3[C@@]4(C)CC[C@H](O)C(C)(C)C4CC[C@@]3(C)[C@]1(C)C[C@H]2O` (some centres undefined) belongs “inactive”.

Turning to `C[C@@H]1CN([C@H](C)CO)C(=O)c2cccc(NC(=O)c3ccncc3)c2O[C@@H]1CN(C)S(=O)(=O)c1cn(C)cn1`, the outcome was inactive.

As for `C[C@H]1CN([C@@H](C)CO)C(=O)Cc2cc(NC(=O)Nc3cccc4ccccc34)ccc2O[C@H]1CN(C)CC1CC1`, the molecule was classed as inactive. To `Cn1c(Cc2csc(N)n2)nnc1SC/C=C/c1ccccc1` belongs “inactive”; to `Cc1noc(C)c1NC(=O)Nc1ccc2c(c1)C(=O)N([C@@H](C)CO)C[C@@H](C)[C@H](CN(C)C)O2`, “inactive”; to `COc1ccc(S(=O)(=O)N(C)C[C@H]2Oc3c(NC(=O)NC4CCCCC4)cccc3C(=O)N([C@@H](C)CO)C[C@@H]2C)cc1`, “inactive”. With `COc1ccc(NC(=S)NCc2cc(C)n(C)n2)cc1OC`, the molecule was classed as inactive. The result for `O=C(O)CCC(=O)Nc1ccc(-c2nc3ccccc3o2)cc1` reads “inactive”. To `C[C@@H]1CCCCO[C@@H](CN(C)Cc2ccccc2)[C@H](C)CN([C@H](C)CO)C(=O)c2cc(NS(=O)(=O)c3cccs3)ccc2O1` belongs “inactive”; to `C[C@@H]1CN([C@H](C)CO)C(=O)Cc2cc(NC(=O)CCCN(C)C)ccc2O[C@@H]1CN(C)S(=O)(=O)c1cccs1`, “inactive”; to `Cc1ccc(NC(=O)C(C)N(c2ccc(Cl)cc2)S(C)(=O)=O)c(C)c1` (centres undefined), “inactive”.
